Activity calls are given as the source filed them. The calls were made as follows: active = hit-call score of the fitted dose curve at least 0.9, where 1 is the maximum; inactive = score below 0.9.
Legend:
[1] = biological target: CCAAT/enhancer-binding protein beta (Homo sapiens) (UniProt P17676); assay: ATG_C_EBP_CIS: Attagene CIS-FACTORIAL HepG2 Assay for human CCAAT/Enhancer Binding Protein (C/EBP) beta (AID 2282927); conditions: HepG2 Attagene cis-factorial transcription factor reporter; actives raise or lower the signal
Summary of the method: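 Endogenous C/EBPb-driven reporter transcripts measured in transfected human HepG2 cells at 24 h via RT-PCR and capillary electrophoresis of labelled fragments. Activity fitted in both directions relative to DMSO baseline.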

[2] = ATG_CMV_CIS: Attagene CIS-FACTORIAL HepG2 Assay for human CMV (Internal Marker) (AID 2282928); conditions: HepG2 CMV promoter reporter, transcription factor profiling; actives raise or lower the signal;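 also: endpoint acts as a background internal control marker rather than a target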
Summary of the method: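 Fluorescence intensity of RT-PCR-derived reporter fragments, resolved by capillary electrophoresis, gives the signal. HepG2 liver cells bearing transfected cis-element reporters were treated 24 h; activity in either direction was fit relative to DMSO-treated controls.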

[3] = ATG_DR4_LXR_CIS: Attagene CIS-FACTORIAL HepG2 Assay for human Liver X Receptor (LXR), DR4 submotif (AID 2282929); conditions: HepG2 Attagene DR4 cis-reporter, mRNA transcription; actives raise or lower the signal
Summary of the method: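 After transient transfection with multiplexed cis-promoter reporter units, HepG2 cells received test chemicals for 24 h. Reporter mRNA induction, detected by fluorescence after RT-PCR and capillary electrophoresis, was scored relative to DMSO.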

[4] = ATG_AP_1_CIS: Attagene CIS-FACTORIAL HepG2 Assay for human Activator Protein 1 (AP-1) (AID 2282931); conditions: HepG2 Attagene cis-factorial AP-1 reporter mRNA; actives raise or lower the signal
Summary of the method: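 After 24 h incubation with test chemical, RNA from transfected HepG2 cells was reverse-transcribed, amplified, fluorescently labelled and digested before capillary electrophoresis. Reporters were driven by cis-regulatory promoters; activity fitted bidirectionally versus DMSO.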

[5] = ATG_AP_2_CIS: Attagene CIS-FACTORIAL HepG2 Assay for human Activator Protein 2 (AP-2) (AID 2282932); conditions: HepG2 AP-2 cis-reporter, Attagene transcription factor profiling; actives raise or lower the signal
Summary of the method: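 Transiently transfected HepG2 cells are exposed to chemical for 24 h. Reporter transcripts are then measured as fluorescence following RT-PCR and capillary separation, and gain- or loss-of-signal is fitted relative to DMSO.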

[6] = ATG_BRE_CIS: Attagene CIS-FACTORIAL HepG2 Assay for human Bone Morphogenetic Protein (BMP) Response Element (BRE) (AID 2282933); conditions: HepG2 BMP response element reporter, Attagene transcription factor profiling; actives raise or lower the signal
Summary of the method: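 Gain- or loss-of-signal was derived by bidirectional fitting against DMSO controls. The signal came from reporter mRNA, measured by RT-PCR and capillary electrophoresis, in HepG2 cells transiently carrying multiple reporter units and dosed for 24 h.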

[7] = biological target: Transcription factor E2F1 (Homo sapiens) (UniProt Q01094); assay: ATG_E2F_CIS: Attagene CIS-FACTORIAL HepG2 Assay for human E2F Transcription Factor 1 (AID 2282935); conditions: HepG2 Attagene cis-reporter, E2F reporter RNA transcripts; actives raise or lower the signal
Summary of the method: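 Fluorescent RT-PCR products, digested with HpaI for 2 h at 37 C, are separated by capillary electrophoresis. Source RNA comes from transfected HepG2 cultures treated for 24 h.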

[8] = ATG_E_Box_CIS: Attagene CIS-FACTORIAL HepG2 Assay for human Enhancer Box (E-box) (AID 2282936); conditions: HepG2 E-box cis-reporter transcription, actives raise or lower the signal
Summary of the method: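 Fluorescent reporter fragments separated by capillary electrophoresis gave the signal; mRNA came from HepG2 cells transfected with cis-element reporters and treated 24 h. Curves fitted bidirectionally relative to DMSO controls.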

[9] = ATG_M_61_CIS: Attagene CIS-FACTORIAL HepG2 Assay for M61 Transcription Factor (Internal Marker) (AID 2282937); conditions: HepG2 Attagene CIS-FACTORIAL M61 internal marker reporter; actives raise or lower the signal
Summary of the method: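 Using transiently transfected HepG2 liver cells, reporter transcript levels were assessed 24 h post-dosing by RT-PCR and capillary electrophoresis. Changes in either direction were fitted relative to DMSO controls.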

[10] = ATG_EGR_CIS: Attagene CIS-FACTORIAL HepG2 Assay for human Early Growth Response 1 (EGR1) (AID 2282938); conditions: HepG2 Attagene CIS-FACTORIAL EGR reporter mRNA; actives raise or lower the signal
Summary of the method: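 Fluorescent capillary-electrophoresis signal of reporter cDNA fragments serves as read-out. HepG2 cells bear transiently transfected cis-promoter reporter units and are exposed 24 h; gain- or loss-of-signal is fitted against DMSO.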

[11] = ATG_Ets_CIS: Attagene CIS-FACTORIAL HepG2 Assay for human Erythroblast Transformation Specific (ETS) (AID 2282941); conditions: HepG2 ETS cis-reporter transcription, actives raise or lower the signal
Summary of the method: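 Multiplexed reporter transcript profiling: HepG2, 24 h treatment, total RNA to cDNA, PCR, 6-FAM labelling, HpaI cut, capillary electrophoresis. Gain- or loss-of-signal fitted against DMSO.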

[12] = ATG_GATA_CIS: Attagene CIS-FACTORIAL HepG2 Assay for human GATA Binding Protein (AID 2282944); conditions: HepG2 GATA cis-element reporter, Attagene multiplex mRNA; actives raise or lower the signal
Summary of the method: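 DMSO serves as negative control and baseline for bidirectional fitting of reporter mRNA changes. HepG2 cells bearing transiently transfected cis-promoter reporters were exposed 24 h; transcripts detected via RT-PCR and capillary electrophoresis.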

[13] = ATG_GLI_CIS: Attagene CIS-FACTORIAL HepG2 Assay for human Zinc Finger Protein GLI1 (AID 2282945); conditions: HepG2, Attagene cis-factorial reporter mRNA, GLI element; actives raise or lower the signal
Summary of the method: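 Bidirectional curve fits relative to DMSO, using reporter mRNA levels from RT-PCR plus capillary electrophoresis. Cells were HepG2 transiently carrying cis-regulated reporter constructs, harvested 24 h after dosing.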

[14] = ATG_ISRE_CIS: Attagene CIS-FACTORIAL HepG2 Assay for human Interferon Regulatory Factor 1 (IRF1) binding to an Interferon-Stimulated Response Element (ISRE) (AID 2282948); conditions: HepG2 ISRE cis-reporter (Attagene), mRNA transcription readout; actives raise or lower the signal
Summary of the method: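 Signal reflects induction or loss of ISRE-linked reporter mRNA in transiently transfected HepG2 cells after a 24 h treatment, detected by fluorescent RT-PCR fragments on capillary electrophoresis and normalised to DMSO.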

[15] = ATG_M_32_CIS: Attagene CIS-FACTORIAL HepG2 Assay for M32 Transcription Factor (Internal Marker) (AID 2282949); conditions: HepG2 Attagene cis-factorial M32 reporter, mRNA; actives raise or lower the signal;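 also: background control marker of the multiplexed CIS panel rather than a real target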
Summary of the method: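 Transient MRTU transfection of HepG2; 24 h compound treatment; TriZol RNA, oligo(dT) RT, reporter PCR, 6-FAM primer extension, HpaI cut, CE. Gain/loss of signal vs DMSO.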

[16] = ATG_M_06_CIS: Attagene CIS-FACTORIAL HepG2 Assay for M06 Transcription Factor (Internal Marker) (AID 2282950); conditions: HepG2 Attagene CIS-FACTORIAL M06 internal marker reporter; actives raise or lower the signal
Summary of the method: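 Fluorescence-labelled RT-PCR products from cis-promoter reporter units, cut with HpaI and resolved by capillary electrophoresis, give the signal. Cells are human HepG2, dosed for 24 h. Serves as background control, fitted relative to DMSO.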

[17] = biological target: Hepatocyte nuclear factor 6 (Homo sapiens) (UniProt Q9UBC0); assay: ATG_HNF6_CIS: Attagene CIS-FACTORIAL HepG2 Assay for human Hepatocyte Nuclear Factor 6 (HNF6) (AID 2282952); conditions: HepG2 Attagene cis-factorial HNF6 reporter transcription; actives raise or lower the signal
Summary of the method: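 First, HepG2 cells were transfected with the multiplexed cis reporter library and dosed with chemical for 24 h. Next, RNA was reverse-transcribed, PCR-amplified and fluorescently labelled. Finally, HpaI-digested fragments were read by capillary electrophoresis.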

[18] = ATG_MRE_CIS: Attagene CIS-FACTORIAL HepG2 Assay for human Metal Responsive Element (MRE) (AID 2282954); conditions: HepG2 MRE cis-reporter transcription, Attagene multiplex; actives raise or lower the signal
Summary of the method: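 Multiplexed cis-reporter assay in human HepG2 liver cells, 24 h incubation with test chemical. Reporter transcripts measured by RT-PCR and capillary electrophoresis; values from bidirectional curve fitting versus DMSO.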

[19] = ATG_PXRE_CIS: Attagene CIS-FACTORIAL HepG2 Assay for human Pregnane X Receptor Element (PXRE) (AID 2282957); conditions: HepG2 Attagene CIS-FACTORIAL PXRE reporter, mRNA; actives raise or lower the signal
Summary of the method: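 After a 24 h chemical incubation, total RNA from transfected HepG2 cells was reverse-transcribed and reporter cDNA amplified, FAM-labeled, HpaI-digested and sized by capillary electrophoresis. DMSO served as baseline for bidirectional curve fitting.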

[20] = ATG_Sox_CIS: Attagene CIS-FACTORIAL HepG2 Assay for human SRY-box transcription factor (SOX) (AID 2282960); conditions: HepG2 Attagene cis-factorial SOX reporter, mRNA; actives raise or lower the signal
Summary of the method: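 Using transiently transfected HepG2 cells, reporter transcription driven by cis elements was assessed 24 h after dosing. Signal was fluorescence of capillary-separated RT-PCR products, with DMSO defining baseline activity.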

Measured: AC50

Chain of CCAAT/enhancer-binding protein beta (Homo sapiens) (P17676 whole entry, looked up, the tested form may be a part): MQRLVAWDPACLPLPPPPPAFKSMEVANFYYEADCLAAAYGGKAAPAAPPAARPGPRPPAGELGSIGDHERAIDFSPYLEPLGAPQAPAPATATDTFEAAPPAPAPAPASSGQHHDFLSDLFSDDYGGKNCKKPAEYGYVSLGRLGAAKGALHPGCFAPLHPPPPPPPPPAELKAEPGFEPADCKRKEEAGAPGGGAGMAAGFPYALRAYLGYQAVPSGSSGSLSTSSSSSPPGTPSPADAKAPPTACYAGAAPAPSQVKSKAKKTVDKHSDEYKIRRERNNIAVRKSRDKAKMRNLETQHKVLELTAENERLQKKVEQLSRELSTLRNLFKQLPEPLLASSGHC
Chain of Transcription factor E2F1 (Homo sapiens) (Q01094 whole entry, looked up): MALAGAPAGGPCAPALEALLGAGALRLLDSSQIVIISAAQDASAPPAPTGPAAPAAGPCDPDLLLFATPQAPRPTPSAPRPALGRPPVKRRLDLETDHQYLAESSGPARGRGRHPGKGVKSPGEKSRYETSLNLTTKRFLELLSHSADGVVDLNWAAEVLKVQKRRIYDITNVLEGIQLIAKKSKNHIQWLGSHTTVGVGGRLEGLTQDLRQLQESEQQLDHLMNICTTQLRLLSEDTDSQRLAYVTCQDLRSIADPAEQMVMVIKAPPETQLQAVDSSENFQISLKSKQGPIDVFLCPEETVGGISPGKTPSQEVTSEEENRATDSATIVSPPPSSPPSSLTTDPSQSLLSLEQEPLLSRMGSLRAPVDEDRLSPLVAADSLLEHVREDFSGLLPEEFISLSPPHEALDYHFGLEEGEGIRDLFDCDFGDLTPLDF
Chain of Hepatocyte nuclear factor 6 (Homo sapiens) (Q9UBC0 whole entry, looked up, the tested form may be a part): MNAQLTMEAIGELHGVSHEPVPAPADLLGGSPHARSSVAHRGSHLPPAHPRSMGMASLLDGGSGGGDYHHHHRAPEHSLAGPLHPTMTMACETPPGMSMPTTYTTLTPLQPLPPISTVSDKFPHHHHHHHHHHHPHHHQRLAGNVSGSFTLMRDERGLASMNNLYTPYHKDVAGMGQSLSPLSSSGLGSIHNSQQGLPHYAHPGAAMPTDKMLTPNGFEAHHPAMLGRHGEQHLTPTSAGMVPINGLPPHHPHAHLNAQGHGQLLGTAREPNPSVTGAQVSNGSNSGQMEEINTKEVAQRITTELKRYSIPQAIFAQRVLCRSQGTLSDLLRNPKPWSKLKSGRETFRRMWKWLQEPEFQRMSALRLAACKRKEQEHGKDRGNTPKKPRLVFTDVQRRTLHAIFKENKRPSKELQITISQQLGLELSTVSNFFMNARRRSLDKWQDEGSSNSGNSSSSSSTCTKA

CNC(=O)Oc1cc(C)c(SC)c(C)c1
active: [2] 17.4 µM | [10] 100 µM | [14] 100 µM | [18] 74.2 µM | [19] 26.7 µM | [20] 27.1 µM
inactive: all other assays above

CCCCOP(=O)(O)OCCCC
inactive: all assays above

O=P1(NCCCl)OCCCN1CCCl (stereo not given)
active: [19] 50.2 µM
inactive: all other assays above

CC(C)c1ccc(O)cc1
active: [2] 40.2 µM | [3] 140 µM | [19] 33.6 µM
inactive: all other assays above

[N-]=[N+]=CC(=O)OC[C@H](N)C(=O)O
active: [19] 26 µM
inactive: all other assays above

O=C(NCNC(=O)NC1C(=O)NC(=O)N1CO)NC1C(=O)NC(=O)N1CO (stereo not given)
active: [4] 130 µM | [18] 162 µM
inactive: all other assays above

C[N+](C)=CCl
inactive: all assays above

c1cc(OCC2CO2)ccc1Cc1ccc(OCC2CO2)cc1 (stereo not given)
inactive: [1] | [6] | [7] | [9] | [11] | [12] | [13] | [15] | [16]
active: [2] 49.6 µM | [3] 48.3 µM | [4] 59.1 µM | [5] 57.9 µM | [8] 53.2 µM | [10] 33.4 µM | [14] 49.1 µM | [17] 45.8 µM | [18] 42.6 µM | [19] 8.22 µM | [20] 33.4 µM

C=C(Cl)CCl
active: [19] 52 µM
inactive: all other assays above

CC(C)(c1cc(Cl)c(O)c(Cl)c1)c1cc(Cl)c(O)c(Cl)c1
active: [2] 8 µM | [3] 33.4 µM | [10] 52.8 µM | [13] 60.7 µM | [14] 47.2 µM | [18] 58.4 µM
inactive: all other assays above

CCOC(=O)COc1ccc(Cl)cc1Cl
inactive: all assays above

Cl/C=C\CCl
inactive: all assays above

O=[N+]([O-])c1ccc(Cl)cc1
inactive: all assays above

CCNCC
inactive: all assays above

Nc1ccccc1
inactive: all assays above

N#Cc1cc(I)c(O)c(I)c1
active: [4] 100 µM
inactive: all other assays above

c1ccc2c(c1)CCCC2
inactive: all assays above

O=C(O)C(Br)Br
inactive: all assays above

Cc1cc(C)c(C2=C(OC(=O)CC(C)(C)C)C3(CCCC3)OC2=O)c(C)c1
active: [3] 28.5 µM | [4] 174 µM | [10] 104 µM | [13] 163 µM | [14] 168 µM | [18] 76 µM | [19] 7.83 µM
inactive: all other assays above

C=CC(=O)OCCO
active: [1] 123 µM | [3] 123 µM | [4] 75.6 µM | [6] 36.9 µM | [10] 116 µM | [18] 70.9 µM
inactive: all other assays above

N#CCCCl
inactive: all assays above

c1ccc(Nc2ccc3ccccc3c2)cc1
active: [3] 20.6 µM | [4] 115 µM | [19] 10.3 µM
inactive: all other assays above

CCC1CCC(=O)O1 (stereo not given)
active: [19] 27.3 µM
inactive: all other assays above

CC=Cc1ccc2c(c1)OCO2
inactive: all assays above

O=C(O)CCl
inactive: all assays above

O=C1C=CC(=O)C=C1
active: [4] 61.2 µM | [19] 26.4 µM
inactive: all other assays above

COC(=O)COc1ccc(Cl)cc1Cl
inactive: all assays above

Reference: PubChem BioAssay (EPA / NIEHS)
